From PubChem BioAssay (EPA / NIEHS)
Inconclusive results are not listed. Active and inactive are the calls of the source. How the source made its calls: active means hit-call score of the fitted dose curve at least 0.9, where 1 is the maximum; inconclusive means response in the unintended direction; inactive means score below 0.9.

Read-out: Cytochrome P450 3A4 (Homo sapiens) (UniProt P08684)
Assay: CLD_CYP3A4_6hr: CellzDirect (CLD) Gene Expression Assay for xenobiotic metabolism (CYP3A4) at 6 hours (AID 2283680)
Experimental: CLD_6hr is a cell-based, multiplexed-readout assay that uses hepatocyte, a human liver primary cell, with measurements taken at 6 hours after chemical dosing in a 96-well plate.CLD_CYP3A4_6hr is one of 16 assay component(s) measured or calculated from the CLD_6hr assay. It is designed to make measurements of mRNA induction, a form of inducible reporter, as detected with chemiluminescence signals by Quantitative Nuclease Protection Assay (qNPA) technology.Data from the assay component CLD_CYP3A4_6hr was analyzed at the endpoint, CLD_CYP3A4_6hr, in the positive analysis fitting direction relative to DMSO as the negative control and baseline of activity. Using a type of inducible reporter, gain-of-signal activity can be used to understand changes in the reporter gene as they relate to the gene CYP3A4. Furthermore, this assay endpoint can be referred to as a primary readout. To generalize the intended target to other relatable targets, this assay endpoint is annotated to the cyp intended target family, where subfamily is xenobiotic metabolism.
Human hepatocyte cultures were treated daily for two consecutive days with fresh dosing solutions containing appropriate concentrations of the 320 ToxCast chemicals (chemical identities were blinded to CellzDirect and other ToxCast collaborators), vehicle control (0.2% DMSO), and positive control inducers as summarized in Table 1. Due to the large number of treatment groups and chemicals examined, the ToxCast chemicals were divided into two groups (spanning two independent cultures of hepatocytes from separate donor preparations (Hu778: ToxCast plates 1 and 2; Hu776: ToxCast plates 3 and 4). Each preparation of human hepatocyte cultures was treated with respective vehicle control, medium only control, set of six positive controls/reference chemicals for the five hepatic receptor pathways, and a subset of eight of the ToxCast chemicals (indoxacarb, pyrithiobac-sodium, norflurazon, cyhalofop-butyl, methomyl, thiram, acetochlor, and propiconazole). These replicate data, coupled with internal replicates designed within the blinded ToxCast chemical library, provided additional data to evaluate interindividual differences between hepatocyte preparations and their potential impact on chemical profiles.Cell morphology and integrity were evaluated using phase-contrast microscopy as an indicator of hepatocyte cell health (Tyson & Green, 1987). Cultures for each treatment group (i.e., media, vehicle [0.2% DMSO], positive control inducers [multiple concentrations], and the ToxCast chemicals [multiple concentrations]) were observed and cell morphology was assessed relative to vehicle control cultures at each harvest time point (0, 6, 24, or 48 h). […] Images were evaluated at the conclusion of the study to assess changes in cell integrity and account for the effects of chemical exposure on uncharacteristic changes in concentration-dependent gene expression profiles. The results from these determinations of apparent cytotoxicity were annotated (yes/no) alongside the corresponding qNPA data for reference.At the conclusion of each treatment period, hepatocyte cultures (96-well) were washed with 1 volume of HBSS, lysed by addition of 25 ul ArrayPlate lysis buffer (HTG, Tucson, AZ), and 70 ul/well of Denaturation Oil, denatured by incubation at 95C for 10 min, and frozen at approximately -70C until analysis by nuclease protection assay (qNPA) (Roberts et al., 2007). For qNPA analysis, cell lysates were thawed at 50C for approximately 30 min, qNPA probes were added, and samples were incubated at 95C for 10 min to begin the detection process by denaturing the target RNA, dissociating the duplexes and secondary structure hybridization. At the conclusion of the hybridization period, S1 nuclease reagent was added to each sample to digest all nonprotected nucleotides at 50C for 60-90 min. […]

Chain of Cytochrome P450 3A4 (Homo sapiens) (P08684 whole entry, looked up): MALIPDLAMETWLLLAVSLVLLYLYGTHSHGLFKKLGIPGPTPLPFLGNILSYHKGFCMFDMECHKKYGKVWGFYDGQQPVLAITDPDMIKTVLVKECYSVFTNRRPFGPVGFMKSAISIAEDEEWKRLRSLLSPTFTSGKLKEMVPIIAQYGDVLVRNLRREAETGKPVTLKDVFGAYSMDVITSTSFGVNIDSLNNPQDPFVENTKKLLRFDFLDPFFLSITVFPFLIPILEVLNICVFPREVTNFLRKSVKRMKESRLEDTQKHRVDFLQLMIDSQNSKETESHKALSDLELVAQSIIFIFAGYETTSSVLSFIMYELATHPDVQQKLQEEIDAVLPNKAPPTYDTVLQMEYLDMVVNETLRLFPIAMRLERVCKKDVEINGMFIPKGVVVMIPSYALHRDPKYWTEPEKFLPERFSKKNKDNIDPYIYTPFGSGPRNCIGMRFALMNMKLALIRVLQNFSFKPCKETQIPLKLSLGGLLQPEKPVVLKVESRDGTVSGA

| SMILES | AC50 | outcome |
| --- | --- | --- |
| COC(=O)c1ccc(I)cc1S(=O)(=O)NC(=O)Nc1nc(C)nc(OC)n1 | 348 nM (active) |  |
| CCCCOC(=O)[C@@H](C)Oc1ccc(Oc2ccc(C(F)(F)F)cn2)cc1 |  | inactive |
| CCOC(=O)COc1cc(-n2ncc(C(F)(F)F)c(C)c2=O)c(F)cc1Cl | 4730 nM (active) |  |
| CCCCCOC(=O)COc1cc(N2C(=O)C3=C(CCCC3)C2=O)c(F)cc1Cl | 3780 nM (active) |  |
| COc1c(Cl)ccc(Cl)c1C(=O)O |  | inactive |
| COC(=O)c1c(Cl)nn(C)c1S(=O)(=O)NC(=O)Nc1nc(OC)cc(OC)n1 |  | inactive |
| CCCCCCC(C)OC(=O)COc1nc(F)c(Cl)c(N)c1Cl (stereo unspecified) |  | inactive |
| Cc1nn(C)c(Oc2ccccc2)c1C=NOCc1ccc(C(=O)OC(C)(C)C)cc1 |  | inactive |
| CN(C)C(=O)Nc1ccc(Cl)c(Cl)c1 |  | inactive |
| CCCCOC(=O)C(C)Oc1ccc(Oc2ccc(C(F)(F)F)cn2)cc1 (stereo unspecified) |  | inactive |
| CC1(C)C(C=C(Cl)Cl)C1C(=O)OCc1cccc(Oc2ccccc2)c1 (stereo unspecified) |  | inactive |
| COc1nc(C)nc(NC(=O)NS(=O)(=O)c2ccccc2OCCCl)n1 |  | inactive |
| CSC(=O)c1cccc2nnsc12 |  | inactive |
| CCCOC(=O)NCCCN(C)C |  | inactive |
| O=C(O)C1(C(=O)Nc2ccc(Cl)cc2Cl)CC1 |  | inactive |
| CCCN(CCC)c1c([N+](=O)[O-])cc(C(F)(F)F)c(N)c1[N+](=O)[O-] |  | inactive |

| SMILES | AC50 | outcome |
| --- | --- | --- |
| CCCCC(CC)COC(=O)c1ccccc1C(=O)O (stereo unspecified) |  | inactive |
| Oc1ccc(C(c2ccc(O)cc2)C(Cl)(Cl)Cl)cc1 |  | inactive |
| CC(C)(c1ccc(O)cc1)c1ccc(O)cc1 |  | inactive |
| S=C(S)NCCNC(=S)S.[Mn+2].[S-]C([S-])=NCCN=C([S-])[S-].[Zn+2] | 3970 nM (active) |  |
| CC(C)(C)[C@@H](O)[C@@H](Cc1ccc(Cl)cc1)n1cncn1 |  | inactive |
| CCCN(CCC)C(=O)SCC |  | inactive |
| COC(=O)CSc1cc(N=c2sc(=O)n3n2CCCC3)c(F)cc1Cl | 1300 nM (active) |  |
| CCOC(=O)NCCOc1ccc(Oc2ccccc2)cc1 |  | inactive |
| CCN(Cc1c(F)cccc1Cl)c1c([N+](=O)[O-])cc(C(F)(F)F)cc1[N+](=O)[O-] | 1900 nM (active) |  |
| c1ccc(Nc2ccccc2)cc1 |  | inactive |
| CCOC(=O)C(C)Oc1ccc(Oc2cnc3cc(Cl)ccc3n2)cc1 (stereo unspecified) |  | inactive |
| CCNc1nc(N)nc(Cl)n1 |  | inactive |
| COCCO |  | inactive |
| COC(=O)c1cccc(C)c1S(=O)(=O)NC(=O)Nc1nc(OCC(F)(F)F)nc(N(C)C)n1 |  | inactive |
| CCCCC(CC)CN1C(=O)C2C3C=CC(C3)C2C1=O (stereo unspecified) |  | inactive |
